The results in this text go back to PubChem BioAssay (NCATS).

Inconclusive results are not listed. Activity calls are given as the source filed them. Unless noted, the call rests on the fitted dose curve; in most records, active means well fitted curve in either direction with a large enough effect (not every such curve was filed as active); inconclusive means small, poorly fitted or top-dose-only effect, or another doubt; inactive means flat fitted curve, though single readings scatter.

A short description of experiment [1]: AP1 Signaling Pathway (AID 357).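 Further: ME-180 reporter cells stimulated with EGF at its EC50 level; on the % scale 0 is the no-effect control and ±100 the full control effect.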 The note with it: ME-180 AP-1-bla reporter, EGF-induced, beta-lactamase ratio, 5 h; at 17.2 µM (top of the series) unless noted. In short, it runs like this:
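A ratiometric CCF4 readout (405 nm excitation; 460 and 530 nm emission) quantified AP-1-driven beta-lactamase in ME-180 cells after 5 h with compound and EC50 EGF; AC50 values were derived for activators and inhibitors.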

The nature of experiment [2]: Stat Signaling Pathway (AID 446).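 Further: ME-180 cervical cancer cells given 40 pM IL-6 alongside compound; SIE-controlled beta-lactamase reporter measured as 460/530 nm FRET emission ratio; on the % scale 0 is the no-effect control and ±100 the full control effect.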 The note with it: ME-180 (cervical carcinoma) SIE beta-lactamase reporter, IL-6 stimulated, 5 h; at 17.2 µM (top of the series) unless noted. An outline of the steps:
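Emission at 460 and 530 nm (excitation 405 nm) reports SIE-controlled beta-lactamase in ME-180 cells. Cells received compound with 40 pM IL-6 for 5 hrs at 37 C; data scaled between 300 pM IL-6 and 125 nM JAK-inhibitor controls.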

Experiment [3] addresses Glucocorticoid receptor (Homo sapiens) (UniProt P04150). The experiment is described as follows: GR-GFP Redistribution (AID 450;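 active means compounds whose dose series gives a full or clear partial fitted curve of increased nuclear translocation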; further: potency means the concentration at half of the fitted maximal effect).
The target is the same in experiment [4]. The experiment is described as follows: GR-EFC Redistribution (AID 451; calls by dose curve; further: potency means the concentration at half of the fitted maximal effect). As to conditions: CHO-K1 GR-EFC translocation, beta-gal luminescence, 2 h. In short, it runs like this: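 CHO-K1 cells expressing nuclear EA and GR-ED fragments of b-gal; compounds titrated up to 46 uM final, 2 h at 37 C. GR nuclear translocation read as complemented b-gal luminescence after 1 h RT detection.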

The target in experiment [5] is Mitogen-activated protein kinase 10 (Mus musculus) (UniProt Q61831). The experiment is described as follows: JNK3 AlphaScreen Assay (AID 530).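 Further: kinase came from lysate of stimulated human HepG2 cells; signal reports phosphorylation of biotinylated GST-cJun 1-79 at Ser73 with 10 µM ATP; on the % scale 0 is the no-effect control and ±100 the full control effect.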 An outline of the steps: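 Activity was read by AlphaScreen after JNK3-containing HepG2 lysate (cytokine pre-activated) phosphorylated biotinylated GST-cJun with 10 uM ATP at room temperature. Phospho-Ser73 cJun antibody with Protein-A acceptor beads provided detection.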
Background: Bead proximity is the source of the signal in Alpha formats.

The target in experiment [6] is 3',5'-cyclic-AMP phosphodiesterase 4B (Homo sapiens) (UniProt Q07343). The experiment is described as follows: qHTS Assay for Inhibitors of PDE-IV (AID 607; active means well fitted activation curve with a large enough effect in the main read-out, with a control signal flat, not every such curve was filed as active; further: % of control where 0% means no effect). An outline of the steps: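 The readout is membrane depolarisation from a cAMP-sensing CNG channel, detected with a potential dye at ex 535/em 590. Cells were HEK293-derived (endogenous PDE-IV) at 1000 cells/well, titrated up to 22.9 uM final.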
Sequence of 3',5'-cyclic-AMP phosphodiesterase 4B (Homo sapiens) (Q07343 whole entry, looked up): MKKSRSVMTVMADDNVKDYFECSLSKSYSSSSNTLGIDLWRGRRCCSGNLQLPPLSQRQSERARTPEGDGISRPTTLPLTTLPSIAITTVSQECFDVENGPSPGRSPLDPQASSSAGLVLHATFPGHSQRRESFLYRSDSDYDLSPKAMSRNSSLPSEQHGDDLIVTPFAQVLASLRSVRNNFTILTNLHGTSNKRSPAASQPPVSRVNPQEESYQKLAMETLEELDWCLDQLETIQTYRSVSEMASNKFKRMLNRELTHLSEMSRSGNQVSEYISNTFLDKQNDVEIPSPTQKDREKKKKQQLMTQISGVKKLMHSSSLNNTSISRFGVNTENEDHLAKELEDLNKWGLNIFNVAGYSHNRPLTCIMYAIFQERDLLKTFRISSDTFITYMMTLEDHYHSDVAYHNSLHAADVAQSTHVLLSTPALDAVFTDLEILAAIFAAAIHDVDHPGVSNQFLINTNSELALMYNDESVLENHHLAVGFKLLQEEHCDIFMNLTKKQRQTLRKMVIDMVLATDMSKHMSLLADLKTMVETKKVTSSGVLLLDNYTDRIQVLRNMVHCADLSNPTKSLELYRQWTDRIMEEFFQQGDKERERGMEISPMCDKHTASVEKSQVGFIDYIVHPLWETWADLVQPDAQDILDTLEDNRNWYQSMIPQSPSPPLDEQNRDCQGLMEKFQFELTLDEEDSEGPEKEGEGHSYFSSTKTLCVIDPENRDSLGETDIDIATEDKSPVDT

Experiment [7] addresses Cytochrome P450 3A4 (Homo sapiens) (UniProt P08684). The experiment is described as follows: qHTS Assay for Inhibitors and Substrates of Cytochrome P450 3A4 (AID 884; active means well fitted curve in the direction sought with a large enough effect; an effect the other way counts as inactive or inconclusive; further: potency means the concentration at half of the fitted maximal effect; nearly all actives have a fitted effect of over 50% in size). An outline of the steps: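 Luminescent readout of luciferin produced by CYP3A4 (20 nM) dealkylation of Luciferin-PPXE, 25 uM (its KM). NADPH-driven reaction ran 60 min at RT after 10 min compound preincubation; data scaled to 57 uM ketoconazole as 100% inhibition.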
For orientation: qHTS replaces the single test concentration by a dilution series.

The target is the same in experiment [8]. The experiment is described as follows: qHTS Assay for Activators of Cytochrome P450 3A4 (AID 885; active means well fitted curve in the direction sought with a large enough effect; an effect the other way counts as inactive or inconclusive; further: nearly all actives have a fitted effect of over 65% in size). An outline of the steps: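 Activators are scored by enhanced luminescence from CYP3A4 conversion of luciferin-PPXE (25uM, equal to KM) to luciferin, after 60 min at RT with an NADPH-regenerating system.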
Experiment [9] deals with Cytochrome P450 2C19 (Homo sapiens) (UniProt P33261). The experiment is described as follows: qHTS Assay for Inhibitors and Substrates of Cytochrome P450 2C19 (AID 899; active means well fitted curve in the direction sought with a large enough effect; an effect the other way counts as inactive or inconclusive; further: potency means the concentration at half of the fitted maximal effect; nearly all actives have a fitted effect of over 60% in size). An outline of the steps:
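5 nM human CYP2C19 with 10uM Luciferin-H EGE (at KM) in 50mM KPO4, compound preincubated 10 min at 37C, then NADPH regeneration for 60 min at 37C. Luciferin read by luminescence after detection reagent; normalized to 57uM ketoconazole as full inhibition.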

Sequence of Glucocorticoid receptor (Homo sapiens) (P04150 whole entry, looked up, the tested form may be a part): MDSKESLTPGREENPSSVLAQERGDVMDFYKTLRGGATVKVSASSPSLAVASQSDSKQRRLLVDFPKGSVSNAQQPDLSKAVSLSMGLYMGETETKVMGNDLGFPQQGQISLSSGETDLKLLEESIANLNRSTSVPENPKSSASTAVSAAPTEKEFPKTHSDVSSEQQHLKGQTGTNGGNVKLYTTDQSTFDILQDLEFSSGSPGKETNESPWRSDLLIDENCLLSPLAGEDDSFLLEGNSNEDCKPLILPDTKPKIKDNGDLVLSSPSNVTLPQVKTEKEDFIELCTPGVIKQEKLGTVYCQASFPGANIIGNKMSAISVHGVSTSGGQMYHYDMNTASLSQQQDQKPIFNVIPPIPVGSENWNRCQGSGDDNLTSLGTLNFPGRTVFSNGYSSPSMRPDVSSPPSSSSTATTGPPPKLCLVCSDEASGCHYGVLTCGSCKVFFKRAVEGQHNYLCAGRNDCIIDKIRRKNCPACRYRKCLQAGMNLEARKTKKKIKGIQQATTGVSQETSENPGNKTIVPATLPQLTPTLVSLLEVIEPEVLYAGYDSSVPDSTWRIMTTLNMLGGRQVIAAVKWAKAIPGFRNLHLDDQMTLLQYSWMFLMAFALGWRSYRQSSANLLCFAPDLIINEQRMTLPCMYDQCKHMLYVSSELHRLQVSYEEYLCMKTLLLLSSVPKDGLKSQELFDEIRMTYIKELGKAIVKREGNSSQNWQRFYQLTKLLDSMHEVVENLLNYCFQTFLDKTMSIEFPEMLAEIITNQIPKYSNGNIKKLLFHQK
Sequence of Cytochrome P450 3A4 (Homo sapiens) (P08684 whole entry, looked up): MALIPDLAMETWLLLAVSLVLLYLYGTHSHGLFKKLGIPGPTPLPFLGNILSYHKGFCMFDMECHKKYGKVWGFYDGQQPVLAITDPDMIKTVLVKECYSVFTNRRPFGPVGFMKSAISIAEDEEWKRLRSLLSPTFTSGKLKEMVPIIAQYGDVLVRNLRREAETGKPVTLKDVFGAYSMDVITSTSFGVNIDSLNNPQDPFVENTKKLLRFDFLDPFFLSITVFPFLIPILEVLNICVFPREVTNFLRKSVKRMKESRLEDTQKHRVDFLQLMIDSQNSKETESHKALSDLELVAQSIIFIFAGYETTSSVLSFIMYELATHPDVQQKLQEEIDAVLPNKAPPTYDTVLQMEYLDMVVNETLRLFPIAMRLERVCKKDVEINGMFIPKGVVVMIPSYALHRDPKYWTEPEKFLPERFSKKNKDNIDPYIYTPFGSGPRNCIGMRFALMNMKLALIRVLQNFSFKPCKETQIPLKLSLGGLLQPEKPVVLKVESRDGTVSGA
Sequence of Cytochrome P450 2C19 (Homo sapiens) (P33261 whole entry, looked up): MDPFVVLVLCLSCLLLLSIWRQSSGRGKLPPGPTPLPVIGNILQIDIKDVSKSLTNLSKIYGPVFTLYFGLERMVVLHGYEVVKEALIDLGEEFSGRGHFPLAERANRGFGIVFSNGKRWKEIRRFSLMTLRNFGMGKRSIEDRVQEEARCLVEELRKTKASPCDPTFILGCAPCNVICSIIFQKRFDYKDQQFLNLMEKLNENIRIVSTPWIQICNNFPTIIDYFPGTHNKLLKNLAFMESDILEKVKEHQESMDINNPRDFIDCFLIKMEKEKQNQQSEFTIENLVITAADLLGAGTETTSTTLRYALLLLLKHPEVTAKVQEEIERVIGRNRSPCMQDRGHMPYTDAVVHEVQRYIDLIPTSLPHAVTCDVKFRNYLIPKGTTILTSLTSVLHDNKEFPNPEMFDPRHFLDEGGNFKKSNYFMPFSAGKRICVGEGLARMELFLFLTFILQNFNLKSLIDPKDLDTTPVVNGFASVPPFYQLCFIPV

For the compound `Cc1cccc(C)c1OCC(O)CNS(=O)(=O)c1ccccc1C(=O)N1CCCCC1` (stereo not given), the activity change, negative = inhibition in [1] is -10.2% (inactive). Further, the activity, negative = inhibition in experiment [2] was -0.145% (inactive). In addition, the Potency in experiment [3] was > 20.6 µM (inactive).

Turning to `COc1ccc(C(=O)Nc2cccnc2)cc1C(=O)Nc1cccnc1`, in experiment [1], the activity change, negative = inhibition is 3.61% (inactive). Besides, the activity, negative = inhibition in experiment [2] was -4.76% (inactive). For the same compound, the Potency in [3] was > 20.6 µM (inactive).

On to `COC(=O)NCC12CC3CC(C1)CC(CNC(=O)OC)(C3)C2`, for which, in [1], the activity change, negative = inhibition is 3.64% (inactive). For the same compound, the activity, negative = inhibition in [2] is -1.03% (inactive). Also, the Potency in [3] was > 20.6 µM (inactive).

As to `CCC(CC)c1nc2cc(OC)c(OC)cc2c(=O)o1`, the activity change, negative = inhibition in experiment [1] was -1.43% (inactive). Further, the activity, negative = inhibition in experiment [2] is -3.88% (inactive). The Potency in [3] was > 20.6 µM (inactive).

Regarding `CCOC(=O)CSc1nnc2n(C3CCCCC3)c(=O)c3c4c(sc3n12)CCCC4`, in experiment [1], the activity change, negative = inhibition was -9.49% (inactive). Besides, the activity, negative = inhibition in experiment [2] is -21.4% (inactive). Also, the Potency in experiment [3] is > 20.6 µM (inactive).

Turning to `COc1ccc(-c2nc3c(Br)c(N)c(Br)cc3o2)cc1`, in [1], the activity change, negative = inhibition is 4.22% (inactive). Moreover, the activity, negative = inhibition in experiment [2] is 8.24% (inactive). In experiment [3], the Potency was > 20.6 µM (inactive).

Consider `CC1(C)Cc2c(sc(NC(=O)c3ccc(Br)o3)c2C#N)CO1`, for which the activity change, negative = inhibition in experiment [1] is -3.32% (inactive). In [2], the activity, negative = inhibition is -9.34% (inactive). Also, the Potency in experiment [3] is > 20.6 µM (inactive).

For `Cc1cc(C)n(-c2nnc(C)n2/N=C/c2ccccc2F)n1`, in [1], the activity change, negative = inhibition was 8.65% (inactive). In addition, the activity, negative = inhibition in experiment [2] is 18% (inactive). The Potency in experiment [3] is > 20.6 µM (inactive).

With `CCOC(=O)c1ccc(N2C(=O)CC(Sc3nnc(C)s3)C2=O)cc1` (stereo not given), in experiment [1], the activity change, negative = inhibition was 6.1% (inactive). In addition, the activity, negative = inhibition in experiment [2] is 1.82% (inactive). The Potency in experiment [3] was > 20.6 µM (inactive).

As to `N#Cc1c(N)n(CCOC(=O)c2cccc(Br)c2)c2nc3ccccc3nc12`, the activity change, negative = inhibition in [1] was -0.25% (inactive). For the same compound, the activity, negative = inhibition in experiment [2] is 16.2% (inactive). Moreover, the Potency in [3] was > 20.6 µM (inactive).

On to `CN(C)CCCN1C(=O)C(=O)/C(=C(/O)c2ccccc2)C1c1ccccn1` (stereo not given), for which the activity change, negative = inhibition in experiment [1] is 7% (inactive). For the same compound, the activity, negative = inhibition in experiment [2] was 4.69% (inactive). In experiment [3], the Potency is > 20.6 µM (inactive).

For the compound `CCOC(=O)/C=c1\s/c(=C(\C#N)C(=O)OCC)n(-c2ccccc2)c1=O`, the activity change, negative = inhibition in experiment [1] was 2.08% (inactive). Besides, in [2], the activity, negative = inhibition is -22.2% (inactive). In experiment [3], the Potency was > 20.6 µM (inactive).

Consider `NC(=O)/C(=C\c1ccncc1)c1cccc2ccccc12`, for which the activity change, negative = inhibition in [1] was -11.2% [at 7.69 µM] (inactive); in experiment [5] it was 1.18% [at 11.4 µM] (inactive). In addition, the activity, negative = inhibition in experiment [2] was -3.8% [at 7.69 µM] (inactive). In addition, the Potency in [3] is > 46 µM (inactive); in [4], > 9.22 µM (inactive); in experiment [7], 3.16 µM (active); in [9], 2.51 µM (active). For the same compound, in experiment [6], the Potency entry is “inactive”. Moreover, the activity change, positive = activation in experiment [8] was -72.7% [at 11.4 µM] (inactive).

On to `Cc1cc(Nc2ccc3ccccc3c2)n2ncnc2n1`, for which, in experiment [1], the activity change, negative = inhibition is 16.7% (inactive). In addition, the activity, negative = inhibition in experiment [2] is -6.76% (inactive). The Potency in experiment [3] is > 20.6 µM (inactive).

For `O=C(O)CC(NCc1ccco1)C(=O)OCC1CCCO1` (stereo not given), the activity change, negative = inhibition in experiment [1] is 11.5% (inactive). In [2], the activity, negative = inhibition is -1.58% (inactive). In addition, the Potency in experiment [3] was > 20.6 µM (inactive).

For the compound `CCCOc1ccc(Cc2nn[nH]n2)cc1`, in [1], the activity change, negative = inhibition was 6.52% (inactive). Besides, the activity, negative = inhibition in experiment [2] was 2.28% (inactive). Also, in experiment [3], the Potency is > 20.6 µM (inactive).

As to `CCOC(=O)c1[nH]c2cc(OC)c(OC)cc2c1NC(=O)C(C)N1CCN(Cc2ccccc2)CC1` (stereo not given), the activity change, negative = inhibition in experiment [1] was -21.5% (inactive). For the same compound, the activity, negative = inhibition in [2] was -4.92% (inactive). In addition, the Potency in [3] is > 20.6 µM (inactive).

For the compound `CC[C@H](c1ccccc1)c1cc(C(C)(C)C)cc(C(C)(C)C)c1O`, the values for the activity change, negative = inhibition in [1] and in experiment [5] were 7.36% [at 7.69 µM] (inactive) and 6.57% [at 11.4 µM] (inactive), respectively. Further, the activity, negative = inhibition in experiment [2] was 3.9% [at 7.69 µM] (inactive). In addition, the Potency in experiment [3] is > 46 µM (inactive); in experiment [4] it was > 9.22 µM (inactive). Further, the Potency entry in experiment [6] was “inactive”. In addition, the activity change, positive = activation in experiment [8] was -33% [at 11.4 µM] (inactive).

Regarding `CC(C)(C)c1cccc(/C=N/O)c1O`, in experiment [1], the activity change, negative = inhibition is -17.8% (inactive). In experiment [2], the activity, negative = inhibition was -5.38% (inactive). The Potency in [3] is > 20.6 µM (inactive).

For the compound `CCCCNC1=C(Br)C(=O)CC(C)(C)C1`, the activity change, negative = inhibition in experiment [1] was 4.07% (inactive). The activity, negative = inhibition in experiment [2] was -6.99% (inactive). Besides, the Potency in [3] is > 20.6 µM (inactive).
